Source: PubChem BioAssay
MEKK2mut PB1 HTS – signal of MEK5 binding to mutant human MEKK2 PB1 domain. bead flow cytometry, Alexa488-MEK5 binding to MEKK2 mutant. hit rate 0.35% among 290,000. percent response, % at 10 µM; in the data active = percent response above about 24%, passing the limit was not always enough
GRK2 aptamer HTS – blocks RNA aptamer binding to human GRK2 | P25098 | bead flow cytometry, FAM-aptamer displacement from GRK2 | inhibition of aptamer binding, % at 10 µM | hit rate 0.59% among 330,000;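 active = inhibition of aptamer binding above 40%, roughly 3 SD of noise, on plates passing a quality check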;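 also: median bead fluorescence of bound FAM aptamer so fluorescent compounds give negative values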
MEKK3 PB1 HTS – raises or lowers MEK5 binding to the human MEKK3 PB1 domain; bead-based flow cytometry, Alexa488-MEK5 binding to MEKK3; actives lie on both sides; 0 = blocked by unlabeled MEK5, 100 = vehicle; Q99759; binding response (% of control), % at 10 µM; hit rate 1.4% among 290,000; AID 1529;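 active = binding response more than 3 SD above or below the average of its plate-row segment, actives on both sides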;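 also: Alexa488 bead fluorescence after subtracting the streptavidin-only scavenger bead signal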
MEKK2wt PB1 HTS – raises or lowers MEK5 binding to wildtype human MEKK2 PB1 domain | Q9Y2U5 | bead flow cytometry, Alexa488-MEK5 binding to MEKK2 WT; actives lie on both sides | binding response (% of control), % at 10 µM | hit rate 1.1% among 290,000 | AID 1531; in the data active = binding response below about 67% or above about 130%
MEKK2wt confirm – raises or lowers MEK5 binding to wildtype human MEKK2, retest | binding response (% of control), % at 10 µM | shares compounds with MEKK3 PB1 HTS | bead flow cytometry, Alexa488-MEK5 binding to MEKK2 WT; actives lie on both sides | hit rate 2.4% among 5,900; in the data active = binding response below about 16% or above about 210%; inactive = in between
MEKK2mut-MEK5 – signal of MEK5 binding to mutant human MEKK2, retest. bead flow cytometry, Alexa488-MEK5 binding to MEKK2 mutant. hit rate 2% among 5,900. shares compounds with MEKK3 PB1 HTS. percent response, % at 10 µM; in the data active = percent response mostly above about 71%, no sharp cut-off; inactive = mostly below about 38%;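 also: higher means compound restores mutant binding toward wildtype level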
MEKK3 confirm – MEKK3-MEK5 PB1 inhibition, single concentration confirmation. shares compounds with MEKK3 PB1 HTS. bead flow cytometry, Alexa488-MEK5 binding to MEKK3; active compounds read low. binding response (% of control), % at 10 µM. hit rate 1.8% among 5,900. AID 1894;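 active = binding response below 72% of control, or above a set upper limit, though filed actives all read lower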;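 also: lower values mean stronger disruption of MEK5 binding to MEKK3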
Of the large screens only hits and unclear results are named; the others gave an inactive call (follow-up assays come after a bar, where shown); [ ] = dose if it differs, or a comment. Compounds with a hit are over-represented: about 2.5% of the library has one in this group of screens.

CCn1c(C)nc2cc(C(=O)NNC(=S)NC(=O)c3ccccc3)ccc21	none
CCn1cc(C(=O)NCCCN2CCC(C)CC2)c(=O)c2cc(S(=O)(=O)N3CCOCC3)ccc21	none
CCN(CC)CC(O)Cn1c(C)c(-c2ccccc2)c2cc([N+](=O)[O-])ccc21 (stereo not given)	MEKK2mut PB1 HTS 30, MEKK2wt PB1 HTS 174 | MEKK2wt confirm inactive | MEKK2mut-MEK5 inactive | MEKK3 confirm inactive
CCN1CCN(CCNC(=O)c2ccc(/C=C3/Sc4ccccc4N(Cc4ccccc4C)C3=O)cc2)CC1	MEKK2mut PB1 HTS 54.0, MEKK2wt PB1 HTS 203.0 (no result: GRK2 aptamer HTS) | MEKK2wt confirm inactive | MEKK2mut-MEK5 inactive | MEKK3 confirm inactive
O=C(NCc1ccccc1Cl)C1CCCN1S(=O)(=O)c1ccccc1F (stereo not given)	none
Cn1c(SCC(=O)N2c3ccccc3Sc3ccccc32)nc2ccccc21	none
O=c1c(/C=C(\O)c2ccc(F)cc2)nc2ccccc2n1-c1ccccc1	MEKK2wt PB1 HTS 45[inhibitor] | MEKK2wt confirm inactive | MEKK2mut-MEK5 inactive | MEKK3 confirm inactive
O=C(CNC(=O)C(c1ccccc1)c1ccccc1)N/N=C/c1cccnc1	none
COCCN1C(=S)N[C@@H](c2cccc(F)c2)C(C(=O)OC)=C1C	MEKK2mut PB1 HTS 37, MEKK2wt PB1 HTS 147 | MEKK2wt confirm inactive | MEKK2mut-MEK5 inactive | MEKK3 confirm inactive
C=CCNC(=O)c1cc2cccc(OC)c2oc1=O	MEKK3 PB1 HTS 128 | MEKK2wt confirm inactive | MEKK2mut-MEK5 inactive | MEKK3 confirm inactive
CCCN(CCC)CCNC(=O)c1cc2c(-c3ccc(Cl)cc3)nn(C)c2s1	MEKK2mut PB1 HTS 42, MEKK2wt PB1 HTS 184 | MEKK2wt confirm inactive | MEKK2mut-MEK5 92 | MEKK3 confirm inactive
CCOC(=O)c1c(CSc2ccccc2)n(C)c2cc(Br)c(O)c(CN(C)C)c12	none
CCC(C(=O)OCC(=O)Nc1ccc(SC(F)F)cc1)c1ccccc1 (stereo not given)	none (no result: GRK2 aptamer HTS)
Cc1ccc(S(=O)(=O)C2(C(=O)N(C)C3CCCCC3)CC2)cc1	none
CN1CCc2c(sc(/N=C/c3cc(C(C)(C)C)ccc3O)c2C#N)C1	none
COc1ccc2[nH]c3c(=O)n(CCCC(=O)NC4CCCCC4C)c(=S)[nH]c3c2c1 (stereo not given)	none
O=C(CSc1nc2c(c(=O)n1-c1ccc(Cl)cc1)SCC2)NCc1ccco1	none (no result: MEKK2mut PB1 HTS, MEKK3 PB1 HTS, MEKK2wt PB1 HTS)
CCNCC(=O)N1c2ccccc2CCc2ccc(NC(=O)OC(C)C)cc21	MEKK2wt PB1 HTS 137 | MEKK2wt confirm inactive | MEKK2mut-MEK5 inactive | MEKK3 confirm inactive
O=C(Nc1ccc(Cl)cn1)c1ccc2c(Cl)c3c(nc2c1)CCC3	MEKK3 PB1 HTS 40[inhibitor], MEKK2wt PB1 HTS 47[inhibitor] | MEKK2wt confirm inactive | MEKK2mut-MEK5 inactive | MEKK3 confirm 70
CN(Cc1ccccc1)C(=O)COC(=O)C1CCN(S(=O)(=O)c2ccc3c(c2)OCCO3)CC1	none (no result: MEKK2mut PB1 HTS, MEKK3 PB1 HTS, MEKK2wt PB1 HTS)
CCN(CC(=O)Nc1ccc(NC(C)=O)cc1)C(=O)c1ccc(NC2CC2)c([N+](=O)[O-])c1	none (no result: MEKK2mut PB1 HTS, MEKK3 PB1 HTS, MEKK2wt PB1 HTS)
CCOc1cc(/C=C(\C#N)C(=O)Nc2ccc(S(N)(=O)=O)cc2)ccc1OCCN1CCOCC1	none
Cc1ccc(CNC(=O)c2ccc3nc4[nH]c5ccccc5c4nc3c2)cc1	MEKK3 PB1 HTS 72[inhibitor] (no result: GRK2 aptamer HTS) | MEKK2wt confirm inactive | MEKK2mut-MEK5 inactive | MEKK3 confirm inactive
O=C1CC(c2ccccc2)CN1C(=O)c1cncc(Br)c1 (stereo not given)	none
O=C(O)c1cc2[nH]c3c(c2cc1Cl)CCCC3	none
O=C1C(=O)N(CCCO)C(c2ccc(Br)cc2)/C1=C(\O)c1ccc(Br)cc1 (stereo not given)	MEKK2mut PB1 HTS 28 | MEKK2wt confirm inactive | MEKK2mut-MEK5 inactive | MEKK3 confirm inactive
CCn1cc(Br)c(C(=O)Nc2cccc(Cl)c2)n1	MEKK3 PB1 HTS 0.0[inhibitor], MEKK2wt PB1 HTS -5.0[inhibitor] | MEKK2wt confirm inactive | MEKK2mut-MEK5 inactive | MEKK3 confirm inactive
CCCCCCCCn1c2c(c(=N)c3ccccc31)CCC2	none (no result: GRK2 aptamer HTS)
CCN(CC)S(=O)(=O)c1cccc(NC(=O)Nc2cccc(C(F)(F)F)c2)c1	MEKK2wt PB1 HTS 219 | MEKK2wt confirm inactive | MEKK2mut-MEK5 inactive | MEKK3 confirm inactive
CC(C)(C)OC(=O)C[C@H]1C/C=C\C[C@H](CC(=O)NCCO)C(=O)NC[C@H](c2ccccc2)OC1=O	none (no result: MEKK2mut PB1 HTS, MEKK3 PB1 HTS, MEKK2wt PB1 HTS)
